# From PubChem BioAssay AID1159580 (chemical genetic matrix, 2015)
# Where “and” joins values, the source holds several entries; their conditions need not be identical. Equal entries are not always repeated. Hit rate of the full screen: of about 5,500 compounds, about 2,000 (36%) were called active. About 18% were inconclusive and are not listed. The list shows a part of the results. Unmarked numbers belong to inactive results. No stated cut-off is given here; in the data, active means normalized growth mostly below about 0.91 (no sharp cut-off); inconclusive means no clear call, values can overlap the other calls; inactive means mostly above about 0.92.
# Experiment: chemical genetic growth profiling, strain panel (AID 1159580);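 further: tested at 20 µM; growth read once vehicle control cultures reached saturation at 30 °C; 1 = growth at the plate median or of vehicle wells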
# Details: growth OD
structure (smiles),measurement,setting,value
O=C(O)CCCc1ccc(N(CCCl)CCCl)cc1,normalized growth,"S. cerevisiae deletion strains, locus YKL009W, strain mrt4, stronger effect = lower value",0.92
same,normalized growth,"S. cerevisiae deletion strains, locus YKL068W, stronger effect = lower value",0.973
same,normalized growth,"S. cerevisiae deletion strains, locus YKL085W, strain MDH1 (second series), stronger effect = lower value",0.942
same,normalized growth,"S. cerevisiae deletion strains, locus YKL085W, strain MDH1, stronger effect = lower value",0.942
same,normalized growth,"S. cerevisiae deletion strains, locus YKL160W, strain elf1, stronger effect = lower value",0.927
same,normalized growth,"S. cerevisiae deletion strains, locus YKR001C, strain vps1, stronger effect = lower value",0.985
same,normalized growth,"S. cerevisiae deletion strains, locus YKR026C, strain gcn3, stronger effect = lower value",0.971
same,normalized growth,"S. cerevisiae deletion strains, locus YKR091W, strain srl3, stronger effect = lower value",0.962
same,normalized growth,"S. cerevisiae deletion strains, locus YLL001W, strain dnm1, stronger effect = lower value",1.01
same,normalized growth,"S. cerevisiae deletion strains, locus YLL026W, stronger effect = lower value",0.984
same,normalized growth,"S. cerevisiae deletion strains, locus YLL041C, strain sdh2, stronger effect = lower value",0.963
same,normalized growth,"S. cerevisiae deletion strains, locus YLR027C, strain aat2, stronger effect = lower value",0.949
same,normalized growth,"S. cerevisiae deletion strains, locus YLR039C, strain RIC1, stronger effect = lower value",0.974
same,normalized growth,"S. cerevisiae deletion strains, locus YLR058C, strain SHM2, stronger effect = lower value",0.977
same,normalized growth,"S. cerevisiae deletion strains, locus YLR102C, strain apc9, stronger effect = lower value",0.987
same,normalized growth,"S. cerevisiae deletion strains, locus YLR113W, strain HOG1, stronger effect = lower value",0.838 (active)
same,normalized growth,"S. cerevisiae deletion strains, locus YLR221C, strain rsa3, stronger effect = lower value",1.03
same,normalized growth,"S. cerevisiae deletion strains, locus YLR258W, strain gsy2, stronger effect = lower value",0.96
same,normalized growth,"S. cerevisiae deletion strains, locus YLR262C, strain YPT6 (second series), stronger effect = lower value",0.987
same,normalized growth,"S. cerevisiae deletion strains, locus YLR262C, strain YPT6, stronger effect = lower value",0.915
same,normalized growth,"S. cerevisiae deletion strains, locus YLR268W, strain sec22, stronger effect = lower value",0.981
same,normalized growth,"S. cerevisiae deletion strains, locus YLR320W, strain mms22, stronger effect = lower value",0.993
same,normalized growth,"S. cerevisiae deletion strains, locus YLR330W, strain CHS5, stronger effect = lower value",0.985
same,normalized growth,"S. cerevisiae deletion strains, locus YLR342W, strain FKS1 (second series), stronger effect = lower value",0.96
same,normalized growth,"S. cerevisiae deletion strains, locus YLR342W, strain FKS1, stronger effect = lower value",0.99
same,normalized growth,"S. cerevisiae deletion strains, locus YLR357W, strain rsc2, stronger effect = lower value",0.948
same,normalized growth,"S. cerevisiae deletion strains, locus YLR370C, strain arc18, stronger effect = lower value",0.959
same,normalized growth,"S. cerevisiae deletion strains, locus YLR371W, strain rom2, stronger effect = lower value",0.992
same,normalized growth,"S. cerevisiae deletion strains, locus YLR384C, strain iki3, stronger effect = lower value",0.979
same,normalized growth,"S. cerevisiae deletion strains, locus YLR418C, strain cdc73, stronger effect = lower value",1.03
same,normalized growth,"S. cerevisiae deletion strains, locus YML016C, strain PPZ1, stronger effect = lower value",0.984
same,normalized growth,"S. cerevisiae deletion strains, locus YML032C, strain rad52, stronger effect = lower value",0.944
same,normalized growth,"S. cerevisiae deletion strains, locus YML120C, strain ndi1, stronger effect = lower value",0.987
same,normalized growth,"S. cerevisiae deletion strains, locus YML124C, strain tub3, stronger effect = lower value",0.989
same,normalized growth,"S. cerevisiae deletion strains, locus YMR058W, strain fet3, stronger effect = lower value",0.979
same,normalized growth,"S. cerevisiae deletion strains, locus YMR078C, strain ctf18, stronger effect = lower value",0.972
same,normalized growth,"S. cerevisiae deletion strains, locus YMR125W, strain sto1, stronger effect = lower value",0.945
same,normalized growth,"S. cerevisiae deletion strains, locus YMR129W, stronger effect = lower value",0.969
same,normalized growth,"S. cerevisiae deletion strains, locus YMR205C, strain PFK2, stronger effect = lower value",0.992
same,normalized growth,"S. cerevisiae deletion strains, locus YMR223W, strain ubp8, stronger effect = lower value",1.01
same,normalized growth,"S. cerevisiae deletion strains, locus YMR231W, strain pep5, stronger effect = lower value",0.981
same,normalized growth,"S. cerevisiae deletion strains, locus YMR307W, strain GAS1, stronger effect = lower value",0.922 and 0.985
same,normalized growth,"S. cerevisiae deletion strains, locus YNL067W, strain RPL9B, stronger effect = lower value",1.02
same,normalized growth,"S. cerevisiae deletion strains, locus YNL071W, strain lat1, stronger effect = lower value",0.964
same,normalized growth,"S. cerevisiae deletion strains, locus YNL153C, strain GIM3, stronger effect = lower value",1.01
same,normalized growth,"S. cerevisiae deletion strains, locus YNL175C, strain NOP13, stronger effect = lower value",1.04
same,normalized growth,"S. cerevisiae deletion strains, locus YNL183C, strain NPR1, stronger effect = lower value",0.908
same,normalized growth,"S. cerevisiae deletion strains, locus YNL197C, strain WHI3, stronger effect = lower value",0.989
same,normalized growth,"S. cerevisiae deletion strains, locus YNL209W, strain ssb2, stronger effect = lower value",0.976
same,normalized growth,"S. cerevisiae deletion strains, locus YNL224C, strain SQS1, stronger effect = lower value",1
same,normalized growth,"S. cerevisiae deletion strains, locus YNL233W, strain BNI4, stronger effect = lower value",1.03
same,normalized growth,"S. cerevisiae deletion strains, locus YNL248C, strain rpa49, stronger effect = lower value",0.882 (active)
same,normalized growth,"S. cerevisiae deletion strains, locus YNL250W, strain rad50, stronger effect = lower value",0.819 (active)
same,normalized growth,"S. cerevisiae deletion strains, locus YNL271C, strain bni1, stronger effect = lower value",0.967
same,normalized growth,"S. cerevisiae deletion strains, locus YNL298W, strain CLA4, stronger effect = lower value",0.896 (active)
same,normalized growth,"S. cerevisiae deletion strains, locus YNL307C, strain MCK1, stronger effect = lower value",0.983
same,normalized growth,"S. cerevisiae deletion strains, locus YNL322C, strain KRE1 (second series), stronger effect = lower value",0.943
same,normalized growth,"S. cerevisiae deletion strains, locus YNR049C, strain mso1, stronger effect = lower value",0.959
same,normalized growth,"S. cerevisiae deletion strains, locus YNR052C, strain pop2, stronger effect = lower value",0.985
same,normalized growth,"S. cerevisiae deletion strains, locus YOL006C, strain TOP1, stronger effect = lower value",1.11
same,normalized growth,"S. cerevisiae deletion strains, locus YOL012C, strain htz1",1.27
same,normalized growth,"S. cerevisiae deletion strains, locus YOL147C, strain pex11, stronger effect = lower value",0.99
same,normalized growth,"S. cerevisiae deletion strains, locus YOR001W, strain rrp6, stronger effect = lower value",1.03
same,normalized growth,"S. cerevisiae deletion strains, locus YOR061W, strain CKA2, stronger effect = lower value",0.969
same,normalized growth,"S. cerevisiae deletion strains, locus YOR069W, strain VPS5, stronger effect = lower value",0.975
same,normalized growth,"S. cerevisiae deletion strains, locus YOR070C, strain gyp1, stronger effect = lower value",0.984
same,normalized growth,"S. cerevisiae deletion strains, locus YOR080W, strain dia2, stronger effect = lower value",0.963
same,normalized growth,"S. cerevisiae deletion strains, locus YOR083W, strain WHI5 (second series), stronger effect = lower value",0.99
same,normalized growth,"S. cerevisiae deletion strains, locus YOR083W, strain WHI5, stronger effect = lower value",0.94
same,normalized growth,"S. cerevisiae deletion strains, locus YOR106W, strain vam3, stronger effect = lower value",0.918
same,normalized growth,"S. cerevisiae deletion strains, locus YOR136W, strain idh2, stronger effect = lower value",0.987
same,normalized growth,"S. cerevisiae deletion strains, locus YOR144C, strain elg1, stronger effect = lower value",0.987
same,normalized growth,"S. cerevisiae deletion strains, locus YOR184W, strain ser1, stronger effect = lower value",0.976
same,normalized growth,"S. cerevisiae deletion strains, locus YOR231W, strain MKK1, stronger effect = lower value",0.84 (active)
same,normalized growth,"S. cerevisiae deletion strains, locus YOR265W, strain rbl2, stronger effect = lower value",0.969
same,normalized growth,"S. cerevisiae deletion strains, locus YOR270C, strain vph1, stronger effect = lower value",0.986
same,normalized growth,"S. cerevisiae deletion strains, locus YOR290C, strain snf2, stronger effect = lower value",0.935
same,normalized growth,"S. cerevisiae deletion strains, locus YOR316C, strain cot1, stronger effect = lower value",0.976
same,normalized growth,"S. cerevisiae deletion strains, locus YPL051W, strain arl3, stronger effect = lower value",0.997
same,normalized growth,"S. cerevisiae deletion strains, locus YPL055C, strain LGE1, stronger effect = lower value",0.992
same,normalized growth,"S. cerevisiae deletion strains, locus YPL078C, strain atp4, stronger effect = lower value",0.952
same,normalized growth,"S. cerevisiae deletion strains, locus YPL106C, strain sse1, stronger effect = lower value",0.899
same,normalized growth,"S. cerevisiae deletion strains, locus YPL240C, strain hsp82, stronger effect = lower value",0.988
same,normalized growth,"S. cerevisiae deletion strains, locus YPL241C, strain CIN2, stronger effect = lower value",0.997
same,normalized growth,"S. cerevisiae deletion strains, locus YPL256C, strain CLN2, stronger effect = lower value",0.857
same,normalized growth,"S. cerevisiae deletion strains, locus YPR119W, strain clb2, stronger effect = lower value",0.985
same,normalized growth,"S. cerevisiae deletion strains, locus YPR141C, strain kar3, stronger effect = lower value",0.99
same,normalized growth,"S. cerevisiae deletion strains, locus YPR163C, strain tif3, stronger effect = lower value",0.984
same,normalized growth,"S. cerevisiae deletion strains, locus YPR167C, strain met16, stronger effect = lower value",0.994
same,normalized growth,"S. cerevisiae deletion strains, strain wtn01, stronger effect = lower value",0.993
same,normalized growth,"S. cerevisiae strains, strain wild type, stronger effect = lower value",0.984
